# TRPML1 inh – human mucolipin-1 channel inhibition; Q9GZU1; TRPML1-inducible cells, Ca2+ dye fluorescence, FDSS; active compounds read low; inhibition of EC80 agonist-evoked calcium signal; activity change, negative = inhibition, % (no concentration beside the values); actives 0.02% (n = 390,000); in the data active = activity change below about -50%; inconclusive = between about -30% and that limit;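 note: stimulus is agonist 54-4 at its EC80 concentration; % is set by controls: 0 for no effect and ±100 for the full control effect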
# Target sequence (Q9GZU1 whole entry, looked up): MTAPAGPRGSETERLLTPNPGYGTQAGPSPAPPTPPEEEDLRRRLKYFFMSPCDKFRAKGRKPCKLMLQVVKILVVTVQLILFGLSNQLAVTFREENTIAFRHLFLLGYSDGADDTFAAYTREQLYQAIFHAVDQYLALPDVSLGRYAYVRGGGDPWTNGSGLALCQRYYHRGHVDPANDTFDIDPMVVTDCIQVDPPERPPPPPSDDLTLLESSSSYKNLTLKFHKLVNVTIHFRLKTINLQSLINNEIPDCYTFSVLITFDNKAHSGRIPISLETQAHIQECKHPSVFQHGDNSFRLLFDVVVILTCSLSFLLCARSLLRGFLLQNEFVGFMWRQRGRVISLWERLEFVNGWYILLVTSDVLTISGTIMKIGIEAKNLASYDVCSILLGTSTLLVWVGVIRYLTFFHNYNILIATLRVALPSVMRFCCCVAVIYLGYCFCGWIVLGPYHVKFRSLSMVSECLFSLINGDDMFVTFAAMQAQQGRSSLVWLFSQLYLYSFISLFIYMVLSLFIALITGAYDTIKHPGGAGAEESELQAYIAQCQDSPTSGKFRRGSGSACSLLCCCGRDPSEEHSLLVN
#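 Tet-induced TRPML1-DL cells loaded with Ca8 no-wash calcium dye were read kinetically on FDSS. Compound addition was followed by EC80 agonist 54-4 (4 uM final); inhibition was read over 110 s.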
# TRPML1 ag – human mucolipin-1 channel agonism. Q9GZU1. TRPML1-expressing cells, Ca2+ dye fluorescence, FDSS. activation, % (test concentration not listed). actives 0.12% (n = 410,000). AID 624414; in the data active = activation above about 50%; inconclusive = mostly about 30% to 49%; note: 0% is about no effect
#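 TRPML1-DL cells, Tet-induced overnight (~16 h, 37 degrees C), loaded 45-90 min at room temperature with Ca8 no-wash calcium dye plus quencher. FDSS fluorescence: 10 s baseline, compound pin-transfer, 110 s agonist read, then EC80 54-4 (4uM final) and 110 s antagonist read.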
# PKM2 activator – PKM2 (human) enzyme activation; actives 0.34% (n = 260,000); P14618; Potency, µM (doses to about 57.5 µM), without a hit: at the top dose activation, usual class: activators; purified PKM2, Kinase-Glo ATP luminescence, activation; response scale: 0% is enzyme alone, no compound; note: potency is the fitted concentration of half-maximal effect; % is set by controls: 0 for no effect and ±100 for the full control effect; nearly all actives have a fitted effect of over 55% in size
#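 ATP formation by purified human PK-M2, quantified via coupled luciferase luminescence after 1 h at room temperature with 0.1 mM ADP and 0.5 mM PEP final.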
# BRCA1 expr up – BRCA1 expression activation; MCF7-BRCA1-FFLuc reporter, luminescence, 48 h; response scale: scaled: vehicle 0%, 10 µM genistein 100%; Potency, µM (top dose mostly 46.1 µM), for inactives: top-dose activation, hits mostly activators; actives 1.1% (n = 380,000); AID 624202; note: potency is the fitted concentration of half-maximal effect; nearly all actives have a fitted effect of over 80% in size
#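 Activators of BRCA1 expression were detected as increased firefly luciferase luminescence in engineered MCF7 cells after 48 h compound incubation. Signals were scaled to genistein 10 microM as full activation.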
# IL2 activator – activators of IL-2; IL-2 activation reporter assay, cell-based qHTS; stimulated with anti-CD3/CD4/CD28 beads; in transgenic mouse T cells; activation, % (series mostly up to about 46 µM); actives 0.065% (n = 360,000); in the data active = activation above about 50%; inconclusive = mostly about 30% to 49%; note: 0% is about no effect
#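 EGFP and DsRed fluorescence is measured by plate cytometry in unstimulated transgenic mouse T cells exposed to compound for 60 minutes, then stimulated 18 hours at 37 degrees C with anti-CD3/anti-CD4 beads plus anti-CD28.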
# PTAP TSG101 blk – blocks PTAP/TSG101 interaction to inhibit HIV-1 budding | Fluorescence polarization, FITC-PTAP peptide / Tsg101 binding | 340,000 tested, under 10 active | Potency, µM (top dose mostly 115 µM), inactives show at the highest dose activity change, negative = inhibition, usual class: inhibitors | AID 493005; active = well fitted inhibition curve with a large enough effect in the main read-out, with a control signal flat, not every such curve was filed as active; inconclusive = small, poorly fitted or top-dose-only effect, or effect the other way, or a change in a side signal; inactive = no such curve, though single readings can be large or run the other way; note: potency is the fitted concentration of half-maximal effect; % of control where 0% means no effect
#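 Steps: Tsg101 binding domain dispensed (10 uM final), compounds pinned in DMSO, FITC-labeled PTAP-motif peptide added (50 nM final); after 20 min binding at room temperature, polarization measured.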
# * = called active by the depositor; u = inconclusive; x = not tested or not shown; [ ] = dose if it differs, or a comment. An excerpt weighted towards active compounds, which were near 1.3% of everything screened. Unless noted, calls come from the whole dose curve; as a rule, active = well fitted activation curve with a large enough effect; inconclusive = small, poorly fitted or top-dose-only effect; inactive = no such curve, though single readings can be large or run the other way.
SMILES,TRPML1 inh,TRPML1 ag,PKM2 activator,BRCA1 expr up,IL2 activator,PTAP TSG101 blk
O=C(Nc1ccc(NC(=O)c2ccco2)cc1)c1ccco1,-8.2,0.2,4.0%,10µM*,6.4,1.1%
Cc1cc(C)cc(NC(=O)C(CC(C)C)NC(=O)C2CCCCC2)c1 (stereo not given),-6.5,-0.3,x,x,x,x
N#Cc1c(N)n(CCNC(=O)c2ccc(Cl)cc2)c2nc3ccccc3nc12,15.3,-1.7,28.2µM*,-17.0%,1.2,1.3%
COc1ccc(N(CC(=O)Nc2cccc(Cl)c2)S(=O)(=O)c2c(C)[nH]c(=O)[nH]c2=O)cc1,13.7,0.8,x,x,x,x
COc1ccc(C2Nc3ccc(NC(=O)CO)cc3C(=O)N2Cc2cccc(Cl)c2)cc1COc1ccc(NC(C)=O)cc1 (stereo not given),x,-0.3,x,-47.5%,x,x
CC(=O)N1N=C(c2cccc(NS(C)(=O)=O)c2)CC1c1ccc2c(c1)OCO2 (stereo not given),12.9,0.0,6.3%[11.5 µM],34.4%,3.4,0.5%
Cc1ccc(NC(=O)COc2ccc3c(c2)OCO3)c(Cl)c1,18.4,10.1,x,14.1µM*,0.1,-0.1%
O=C(CCl)Nc1nc(-c2ccco2)c(-c2ccco2)s1,-17.9,-0.8,26.5%,-37.5%,2.0,-2.4%
CCN(c1ccccc1)c1ncnc2c1cnn2-c1ccccc1,1.6,0.2,8.1%,5.01µM*,-2.0,3.5%
Cc1c(C(=O)Nc2cccc([N+](=O)[O-])c2)cnn1-c1ccccc1,5.2,-1.0,-4.7%,2.51µM*,-1.0,-3.0%
COCCCNC(=O)c1sc2nc(C)c(C(=O)Nc3ccc(C)cc3C)c(-c3ccccc3Cl)c2c1N,5.0,-1.3,x,x,x,x
C[C@@H](CO)NC(=O)c1ccc2c3n(nc2c1)-c1ccccc1CO3,-5.3,-0.4,-33.8%,u,-0.2,-6.2%
Cc1cc(C(=O)COc2cccc([N+](=O)[O-])c2)c(C)n1C1CC1,17.4,0.6,x,7.08µM*,-0.3,-4.3%
O=C(N/N=C/c1ccccc1F)NC12CC3CC(CC(C3)C1)C2,40.0,3.0,x,5.01µM*,-2.1,-11.8%
CCCCNC(=O)C(=O)N/N=C/c1ccc(OCc2ccccc2)cc1,0.9,0.7,-5.0%,-2.4%,-0.5,0.5%
Cc1ccc(N2C(N)=C(C#N)C(c3ccsc3)C3=C2CC(C)(C)CC3=O)cc1 (stereo not given),-2.1,57.2*,6.7%,-43.8%,-0.1,2.5%
COc1ccc(C(=O)O/N=C(\N)c2ccc(OC)c(OC)c2)cc1,14.2,-0.2,x,12.6µM*,1.3,-9.8%
CC1CCN(c2ccc(C(=O)NCCc3ccccc3)cn2)CC1,-5.3,-0.4,-4.0%,u,-1.4,-2.1%
Cc1ccc(CNC(=O)Nc2cccc(C)c2)cc1,-14.5,1.3,-0.5%,8.91µM*,0.2,-1.4%
COc1cc(C)ccc1OCc1cc(C(=O)N(C)CCCN2CCOCC2)no1,-1.9,-0.4,x,7.94µM*,-0.2,-7.1%
O=c1oc2ccc(Br)cc2cc1-c1nc2c(s1)CCc1ccccc1-2,x,0.9,x,-18.5%,x,x
CCCCOCCCNC(=O)C[C@@H]1C[C@@]2(C(=O)OC)CCCCC=C2N(Cc2ccccc2)C1=O,x,-0.7,x,-6.1%,-0.3,x
Nc1nc(-c2cccc(F)c2)cs1,19.4,0.1,-6.8%,11.2µM*,-0.5,-1.5%
Cc1ccc(-c2cc(-c3coc4ccc(Cl)cc4c3=O)c3c(n2)-c2ccccc2OC3)cc1,26.2,0.8,x,0.0%,x,x
CC(OC(=O)CNC(=O)c1ccccc1F)C(=O)Nc1nc(-c2ccccc2)cs1 (stereo not given),13.5,1.0,-1.5%,6.31µM*,-3.5,-7.5%
SMILES,TRPML1 inh,TRPML1 ag,PKM2 activator,BRCA1 expr up,IL2 activator,PTAP TSG101 blk
COc1ccc(C(C)(O)c2nc(-c3ccc(S(C)(=O)=O)cc3)cs2)cc1 (stereo not given),x,-0.4,x,-18.0%,-0.5,x
CSc1nc(N)nc(SCC(=O)Nc2ccc(Cl)cc2)c1C#N,11.9,1.4,3.98µM*,3.0%,-1.2,-5.6%
CSc1nc(-c2ccccc2)nn1S(=O)(=O)c1ccccc1,-2.0,-0.8,2.4%,27.8%,-2.8,-5.2%
CC(=O)c1sc(NC(=O)c2ccccc2)nc1-c1ccccc1,-6.5,0.1,-10.6%,2.82µM*,0.5,-4.0%
COc1cc(Cl)ccc1OCc1cc(C(=O)N(C)Cc2nnc(C)o2)no1,10.0,0.2,5.9%,69.2%,-0.9,-1.5%
CN(C)CCCNc1nccc(N2CCN(C)CC2)n1,x,-0.3,x,21.5%,x,x
CCC(=O)Nc1ccc(NC(=O)c2ccccn2)cn1,27.8,0.3,-22.7%,u,-3.5,-7.1%
O=C(Nc1ccccc1C(=O)O)c1ccc(NC(=O)C2CC2)cc1,-12.0,2.1,1.9%,13.7%,-4.1,-7.9%
COc1ccc(-c2nc(SC)n(S(=O)(=O)c3ccccc3)n2)cc1,49.7,-0.4,6.6%,10µM*,-2.9,-0.5%
CC(C)c1nc2ccc(C(=O)NCCCN3CCN(c4ccccc4)CC3)cc2o1,-1.1,0.7,x,x,x,x
CC(C)c1cc(C(=O)Nc2cc(Cl)ccc2O)no1,-12.2,2.4,-4.9%,u,-0.1,-0.6%
Cc1cccc(-n2ccnc2SCC(=O)Nc2cccc3ccccc23)c1,16.1,1.8,x,0.4%,x,x
Cc1ccc2oc(=O)c3cnn(CC(=O)Nc4cccc(C(F)(F)F)c4)c3c2c1,-1.7,0.1,x,x,x,x
O=C(O)c1ccc(/C=N/Nc2nc3ccccc3[nH]2)cc1,18.0,0.1,4.8%,0.0%,-1.4,-2.0%
COc1ccc(-n2cc(C(=O)Nc3ccccc3C#N)c3ccccc3c2=O)cc1,3.2,-0.3,x,x,x,x
COc1ccc(C(=O)NCC(c2ccc3c(c2)OCO3)N2CCN(c3ccccc3F)CC2)cc1 (stereo not given),6.6,0.9,x,x,x,x
CC1(C)Cc2nc3sc(C(=O)NCCCO)c(N)c3cc2CO1,-10.6,0.7,-1.9%,u,1.7,-5.9%
O=C(CCCSc1ccccc1)Nc1nc(-c2ccco2)c(-c2ccco2)s1,15.4,2.7,17.8µM*,-34.7%,-0.8,1.9%
Cc1ccc(Cl)cc1NC(=O)c1oc2c(c1C)-c1[nH]ncc1CC2,5.1,2.4,x,x,x,x
COCCCNC(=O)C1CCN(C(=O)c2oc3cc4sc(N(C)C)nc4cc3c2C)CC1,-5.2,-0.5,x,11.2µM*,-1.9,-5.4%
CN(/N=C/c1ccc2c(c1)OCO2)c1ccccc1,10.8,3.3,-19.7%,7.08µM*,-1.0,-0.7%
CN1CCN(/N=C/c2ccc(Br)cc2)CC1,13.3,0.2,2.4%,5.62µM*,-0.6,-2.9%
Cc1cccc(/C=C/c2cccs2)n1,x,-0.4,x,x,x,x
Cc1ccc(S(=O)(=O)CCSc2nc(C)cc(C)c2C#N)cc1,-2.0,1.6,25.1µM*,-11.7%,-1.9,-0.5%
Cc1cc(C)c(S(=O)(=O)N2CCN(C(=O)CCn3nc(C)c(C)c3C)CC2)c(C)c1,4.2,0.8,14.1µM*,-17.7%,-1.3,-1.5%
O=C(COC(=O)CNC(=O)c1ccccc1)NC12CC3CC(CC(C3)C1)C2,-5.7,-0.2,x,-17.8%,0.8,x
